Screening data (PubChem BioAssay)
SKKanGAS inh: inhibitors of SKKanGAS S. pyogenes growth in kanamycin (SK-promoter or general growth effect). AID 1662. inhibition, % at 7.5 µM. actives 1.3% (n = 300,000). BacTiter-Glo, 6 h;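 active means mean replicate score, as percent of positive control median, at least 50; inconclusive means mean below 50 but one replicate at or above 50; inactive means mean and every replicate below 50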;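 further: strain carries kanamycin resistance gene driven by streptokinase promoter and grows in 40 µg/ml kanamycin; loss of luminescence reflects streptokinase promoter inhibition or plain growth inhibition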
PolyA inhibitor: inhibitors of polyadenylation in S. cerevisiae. S. cerevisiae SKY197-pL101 polyadenylation reporter, beta-gal luminescence; efflux-impaired pdr1/pdr3 knockout yeast; score 100 = 6 SD above DMSO. activity score, % at 12 µM. actives 0.02% (n = 300,000);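 active means lowest replicate activity score at least 50, where 100 means six control SD above control mean; inconclusive means lowest score under 50 but half or more replicates reach 50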;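 further: yeast exposed to compound for 9 h at 30 °C; higher score means more reporter readthrough which indicates perturbed polyadenylation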
Platelet DG rel: platelet dense granule release activity; human platelet-rich plasma, SFLLRN dense granule ATP release, luminescence; inhibition, %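 (compounds screened at 7.5 µM in platelet-rich plasma)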; actives 0.22% (n = 300,000); AID 1663;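 active means mean replicate score, as percent of positive control, at or above 50; inconclusive means mean below 50 but at least one replicate at or above 50; inactive means mean and every replicate below 50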
Calb FLC: affects C. albicans growth with fluconazole; C. albicans CaCi-2 (fluconazole-resistant clinical isolate) + fluconazole, Alamar Blue growth, 48 h; growth inhibition, % (test concentration not listed); actives 0.57% (n = 300,000);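 active means growth inhibition above about 58% in most replicates, limit read from the data, passing the limit was not always enough; inconclusive means exactly half the replicates above a set limit; inactive means most replicates below a set limit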;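 further: all wells also contain fluconazole at 8 µg/ml as a sub-toxic cotreatment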
CR mimetic SO: caloric restriction mimetics inhibiting age-related superoxide in yeast | S. cerevisiae aged cells, superoxide DHE fluorescence; stronger effect = lower value | superoxide response (% of plate mean), % at 10 µM | actives 0.18% (n = 330,000) | AID 2690;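 active means superoxide response under a set limit, about three screen SD below normal, cut at about 65% in these data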;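 further: yeast aged for seven days with compound at 30 °C before DHE staining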
Large screens that a line does not name were inactive. Most compounds without a hit are left out; they make up all but 2% or so of the library.

COC(=O)c1cc(-c2ccc(OC)c(OC)c2)c2c(=O)[nH]c(=O)n(C)c2n1	none
CCOc1ccccc1NC(=O)NNS(=O)(=O)c1cc(C)ccc1C	none
O=C(/C=C/c1ccc(F)cc1)c1ccccc1Br	none
O=C(NNC1=C(C(=O)C(F)(F)F)CCC1)c1ccc(Br)cc1	SKKanGAS inh 106, Calb FLC 92
Nc1cccnc1Sc1cccc(Cl)c1	none
Cc1ccc(S(=O)(=O)NNC(=S)NC(=O)c2ccc([N+](=O)[O-])cc2)cc1	none
CC(=O)Nc1ccc(NC(=O)CSc2n[nH]c(-c3cccs3)n2)cc1	none
C=CCNc1nc(N)c([N+](=O)[O-])c(N2CCCCCC2)n1	none
O=C(O)c1cc(N/N=C/c2ccc3c(c2)OCCO3)ccc1Cl	none (no result: SKKanGAS inh, PolyA inhibitor, Platelet DG rel, Calb FLC)
Cc1ccc2c(c1)cc(CN(Cc1cccs1)C(=O)c1ccco1)c1nnnn12	none
O=C(OCc1ccccc1)c1ccc2c(c1)-c1ccccc1C2=O	SKKanGAS inh 55.3
Cc1nc(NS(=O)(=O)c2ccc(Br)cc2)c2c3c(sc2n1)CCC3	Calb FLC 92
C=CCc1c(C)nc2c(-c3ccccc3)cnn2c1N1CCOCC1	none
Cc1nnc(NC(=O)CSc2cn(CCNC(=O)c3ccccc3)c3ccccc23)s1	Platelet DG rel 57.7
Cc1ccc(Sc2cc(C)nc(-c3ccccn3)n2)cc1	SKKanGAS inh 85
CCn1c(O)c(N=NC(=O)c2cccs2)c2ccccc21	Calb FLC 54.2
C/C(=N\Nc1ccc([N+](=O)[O-])cc1)c1ccc(O)cc1	Calb FLC 113
Cc1ccc(-n2c(C)cc(/C=c3/sc4nc5ccccc5n4c3=O)c2C)cc1	Platelet DG rel 61
CCOc1ccc(NC(=O)COC(=O)CCN2C(=O)C3CC=CCC3C2=O)cc1OCC (stereo unspecified)	none (no result: SKKanGAS inh, PolyA inhibitor, Platelet DG rel, Calb FLC)
O=C(Nc1ccnn1C1CCN(C(=O)c2ccc(F)cc2)CC1)C1CCOC1 (stereo unspecified)	SKKanGAS inh 52
Cc1ccc(-c2nc3cnccn3c2Nc2ccc3c(c2)OCO3)o1	none
CC(Oc1ccc(F)cc1)C(=O)Nc1nc(-c2ccccn2)cs1 (stereo unspecified)	SKKanGAS inh 107
O=C(NNC(=S)Nc1ccc(F)c(Cl)c1)c1ccccc1Br	Calb FLC 107
N#Cc1ccccc1S(=O)(=O)Nc1ccc2c(c1)OCCO2	none
O/N=C/c1ccc2cccc(O)c2n1	none
COc1ccc(-n2c(=S)[nH]c3cc(C(=O)Nc4ccc(C)c(F)c4)ccc3c2=O)c(OC)c1	SKKanGAS inh 76
Cc1ccc(C)c(SCC(=O)Nc2cccnc2Cl)c1	Calb FLC 123
COc1cc(C(=O)NCc2cccc(Cl)c2)ccc1OCC(=O)N1CCOCC1	none
COc1ccc(Nc2nc(Nc3ccc(OC)cc3)nc(-n3[nH]c(=O)c(C)c3C)n2)cc1	SKKanGAS inh 87
CCn1c(=O)n(CC)c2cc(N)ccc21	none
COC(=O)CNC(=O)c1cc(-c2ccncc2)nc2ccc(C)cc12	none
CCCc1cnc(N2CCN(C(=O)c3ccc(OC)cc3)CC2)nc1	none
CCN(CC)c1ccc(/C=C/c2cccc[n+]2C)c(OC)c1	Calb FLC 78
O=C(COc1ccccc1)NC1C(=O)N2C(C(=O)O)=C(Cl)CSC12 (stereo unspecified)	SKKanGAS inh 102
COc1ccccc1-c1cc(C(F)(F)F)nc(NCc2cccs2)n1	none
Cc1ccc(CNC(=S)NC2CCC(C(C)(C)C)CC2)cc1 (stereo unspecified)	SKKanGAS inh 66
CCOC(=O)c1[nH]cnc1C(=O)Nc1ccccc1OC	none
CC(=O)c1ccc(NC(=O)CNCc2cccs2)cc1	none
Cc1ccc(C2=C(O)c3ccccc3C(=O)C2=O)cc1	none
COc1ccc(-c2coc3c(C)c4oc(=O)c(CCC(=O)O)c(C)c4cc23)cc1	SKKanGAS inh 53
C=C(C)c1cccc(C(C)(C)NC(=O)Nc2ccc(C(N)=O)cc2)c1	Calb FLC 83
COc1ccc(/C=C2\Sc3ccc(C(=O)N4CCOCC4)cc3N(C)C2=O)cc1	SKKanGAS inh 60
O=C(O)c1ccc(N/N=C/c2ccc3c(c2)OCO3)cc1	Platelet DG rel 85.7
Oc1cccc2ccc(/C=C/c3ccccc3Cl)nc12	SKKanGAS inh 98.9
O=C(NC1CCCCC1)NC1C2CC3CC(C2)CC1C3 (stereo unspecified)	SKKanGAS inh 54.5
O=C(c1cccc(S(=O)(=O)Nc2ccccc2Cl)c1)N1CCC1	none
Cc1ccc(Nc2nc3nonc3[nH]c2=O)cc1C	none
O=C(Nc1nnc(-c2ccccc2)o1)c1cc(Cl)sc1Cl	SKKanGAS inh 89
CC1C(=O)N2CCCc3cc(S(=O)(=O)N4CCN(c5cccc(Cl)c5)CC4)cc1c32 (stereo unspecified)	none
COc1ccccc1C(=O)Nc1ccc(C(=O)Nc2ccccc2C(=O)O)cc1	SKKanGAS inh 50
O=C(O)c1ccccc1C(=O)NCc1c(Cl)cccc1Sc1ccc(Cl)cc1	none
CCOC(=O)c1sc(=NC(=O)c2ccccc2Br)n(C)c1C	none
CCCCOC(=O)c1ccc(NC(=S)N2CCN(c3ncc4c(=O)c(C(=O)O)cn(CC)c4n3)CC2)cc1	SKKanGAS inh 92
COc1ccc(/C=C2\Sc3ccc(C(=O)NCC4CCCO4)cc3N(C)C2=O)cc1 (stereo unspecified)	SKKanGAS inh 92
COc1ccc(-c2cc3nc4ccccc4n3c(N)c2C#N)cc1	SKKanGAS inh 74
NS(=O)(=O)c1ccc(CCNC(=O)COC(=O)/C=C/c2ccc(Cl)cc2)cc1	none
N#CC(C(=O)C12CC3CC(CC(C3)C1)C2)c1nc2ccccc2[nH]1 (stereo unspecified)	SKKanGAS inh 80
Cc1ccc(Nc2c(-c3ccccn3)nc3cc(C)ccn23)cc1	SKKanGAS inh 101, Calb FLC inconclusive
COc1ccc2cc3c(N)nn(C(=O)Cc4ccccc4OC)c3nc2c1	none
O=c1cc(-c2ccccc2)[nH]n1-c1nc2ccccc2s1	SKKanGAS inh 81.6
COc1ccc(NC(=O)c2ccc(NC3=NC4CS(=O)(=O)CC4S3)cc2)cc1 (stereo unspecified)	none
Cc1cnc(NC(=O)c2cc3c(C)nn(Cc4ccccc4Cl)c3s2)s1	SKKanGAS inh 54
CCOC(=O)c1cc(-c2ccc3c(c2)OCCO3)nc2c1c(C)nn2CCC#N	SKKanGAS inh 81
O=C(CCS(=O)(=O)c1ccccc1)Nc1nc(-c2ccccn2)cs1	none
O=C(N/N=C/c1ccco1)c1cc(-c2ccccc2)nc2ccccc12	none
Cc1cc(S(=O)(=O)N2CCC3(CC2)OCCN3S(=O)(=O)c2cccs2)ccc1F	none
O=C(NNc1nc(-c2ccc(F)cc2)cs1)c1ccccc1	SKKanGAS inh 68
